Results from ChEMBL document CHEMBL1157539, “Thousands of chemical starting points for antimalarial lead identification” (Nature, 2010).

Tested on: HepG2
Assay: GSK_TCMDC: Percent inhibition of human HepG2 cell line. Test compounds present at 10uM.
Format: functional

| SMILES | Inhibition |
| --- | --- |
| Cc1[nH]c2ccc(C#N)cc2c(=O)c1Br | 2% |
| COc1cccc(O)c1CN1CCC2(CCCN(Cc3ccc(F)cc3)C2)C1 (stereo not given) | 21% |
| O=C(O)C(F)(F)F.OCC1CCN(Cc2ccc(-c3cccc(-c4nc5cc(C(F)(F)F)ccc5[nH]4)c3)cc2)CC1 | 19% |
| CCC(C)CN1C(=O)C(c2ccccc2)(c2ccccc2)N=C1N.O=CO (stereo not given) | 11% |
| CCCC(CCC)n1ccc2c3c(N)nc(N)nc3ccc21.Cl | 66% |
| COc1cc(C)nc2ccc(NC(=O)Nc3ccc4nc(C)cc(OC)c4c3)cc12 | 79% |
| O=C(C1CCCC1)N1CCOC(CCN2CCC(c3ccccc3)CC2)(c2ccc(Cl)c(Cl)c2)C1 (stereo not given) | 16% |
| COc1ccc(Cn2c(SCc3ccc(C)cc3)nc3cc(OC)c(OC)cc3c2=N)cc1Cl | 50% |
| CCOc1cc2c(cc1S(=O)(=O)c1ccc(COc3ccc(C(F)(F)F)cc3)cc1)CCN(C)CC2.Cl | 27% |
| CCOCCCn1c(=N)c(C(=O)NCc2ccc(F)cc2)cc2c(=O)n3cccc(C)c3nc21 | 21% |
| c1ccc2sc(Sc3ncnc4sccc34)nc2c1 | 7% |
| COc1ccc(-c2ccc(NC(=O)c3ccc(C#N)cc3)cc2)cc1CN1CCNCC1.O=C(O)C(F)(F)F | 23% |
| Cc1cc2ncn(-c3nccc(NCc4ccc(F)c(C)c4)n3)c2cc1C.O=C(O)C(F)(F)F | 10% |
| COC(=O)c1ccc2nc(-c3cc(-c4cccc(-c5ccccc5)c4)cnc3N)[nH]c2c1 | 25% |
| CC(C)CCn1c(Sc2ccc(C#N)c([N+](=O)[O-])c2)nnc1-c1ccc(Cl)cc1 | 25% |
| CCCc1cc(Cc2cnc(N)nc2N)cc(CC)c1OC.Cl | 4% |
| O=C(Nc1ccc(Cl)cc1F)NC1CCN(CCCCCNC(=O)C2CC2c2ccc(Cl)c(Cl)c2)CC1 (stereo not given) | 46% |
| CC(=O)N(Cc1nc(-c2cc(Cl)c(Cl)s2)cs1)c1c(C)cccc1C | 5% |
| CN1CCN(c2nsc3ccc(-c4ccc(OCCN5CCCC5)cc4)cc23)CC1.O=C(O)C(F)(F)F | 57% |
| CN1CCN(CC(=O)Nc2ccc(-c3cccc(-c4nc5cc(C(F)(F)F)ccc5[nH]4)c3)cc2)CC1 | 45% |

| SMILES | Inhibition |
| --- | --- |
| Cc1nc(O)c2c(ccc3ccc(CNc4ccc(C(=O)N[C@@H](CCC(=O)O)C(=O)O)c(F)c4)cc32)n1 | 41% |
| CCn1c(SCc2ccccc2)nc2c1c(=O)[nH]c(=O)n2C | 1% |
| CCNc1cc(C(=O)N[C@@H](Cc2ccccc2)[C@H](O)CN[C@H](C)c2ccccc2)cc(N2CCCC2=O)c1 | 0% |
| CCc1cc(=O)[nH]c(-n2nc(C)cc2NC(=O)CC(c2ccccc2)c2ccccc2)n1 | 37% |
| OCc1c(Cl)cc(Cl)cc1CNCCCNc1nc2ccccc2[nH]1 | 0% |
| Cc1ccc(Oc2ccc(NC(=O)CNc3ccccc3N3CCCC3=O)cc2)cc1 | 14% |
| Cc1cccc2nc(-c3ccc(-c4ccc(NC(=O)C(=O)c5cccn5C)cc4)cc3)[nH]c12 | 40% |
| CC(=O)Nc1ccc2[nH]cc(C3CCN(CC4CCC(NC(=O)/C=C/c5ccccc5Cl)CC4)CC3)c2n1 (stereo not given) | 16% |
| COc1ccc(CNCc2ccc(-c3ccc(-c4nc5cccc(C)c5[nH]4)s3)cc2)cc1.O=C(O)C(F)(F)F | 54% |
| NS(=O)(=O)c1cccc(-c2ccc3c(O)ncnc3c2)c1 | 6% |
| O=C(Nc1cccc(CN2CCCN(Cc3cccc(O)c3)CC2)c1)c1ccc2ccccc2c1.O=C(O)C(F)(F)F | 21% |
| Cc1cc(Nc2cccc(C(F)(F)F)c2)nc(N)n1 | 5% |
| CC(C)C[C@H](NC(=O)c1ccc(OCCN2CCOCC2)cc1)C(=O)N[C@H](/C=N/N1CCNC1=O)CCc1ccccc1 | 1% |
| CCOc1ccc(C2CCN(CCCCNC(=O)c3ccc(NC(=O)c4ccc(Cl)cc4)cc3)CC2)c(OCC)c1.Cl | 14% |
| CN1CCN(CC(O)CNC(=O)Nc2ccc(Br)cc2)CC1.O=C(O)C(F)(F)F (stereo not given) | 5% |
| Cl.N#Cc1ccc2c(c1)CCN(CCC1CCC(NC(=O)c3ccc(-c4ccccn4)s3)CC1)CC2 (stereo not given) | 16% |
| O=C(C1CC1c1ccccc1)N(Cc1ccc(-c2ccc(CNCCc3ccccc3)cc2)cc1)C1CCNCC1.O=C(O)C(F)(F)F (stereo not given) | 36% |
| COc1cc(Cc2cnc(N)nc2N)cc(OC(C)C)c1OC | 10% |
| CCc1ccc(C2CCN(CCCCNC(=O)c3ccc(-c4ccc(C(F)(F)F)cc4)cc3)CC2)c(OCCO)c1.Cl | 82% |
| O=C(O)C(F)(F)F.OC1CCCN(Cc2cccc(-c3ccc(-c4nc5cc(C(F)(F)F)ccc5[nH]4)cc3)c2)C1 (stereo not given) | 27% |
